Rows were chosen to be rich in hits. Some 5.4% of all compounds tested hit in one or more screens of this group.
ALR inh = inhibitors of human sulfhydryl oxidase ALR. P55789. purified ALR, DTT oxidation, H2O2 HRP-luminol luminescence. inhibition, % (concentration not given with the values). 290,000 compounds, 3.8% hits. AID 485317;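 active = mean replicate inhibition above about 79%, with every replicate also reaching it, limit read from the data; inconclusive = only one of the two criteria met; inactive = mean below limit and not every replicate reaching it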
Target sequence (P55789 whole entry, looked up): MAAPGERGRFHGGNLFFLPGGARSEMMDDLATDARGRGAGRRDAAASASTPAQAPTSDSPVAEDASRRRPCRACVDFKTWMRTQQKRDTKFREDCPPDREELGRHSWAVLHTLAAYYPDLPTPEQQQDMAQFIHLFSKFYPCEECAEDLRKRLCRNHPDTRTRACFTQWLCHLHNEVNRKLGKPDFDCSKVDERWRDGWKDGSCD
SMARCA2 act = SMARCA2 function activation, primary screen; 370,000 compounds, 1% hits; MG213 cells, MMTV-luciferase reporter, dexamethasone, overnight; activation, % at 9.1 µM; in the data active = activation above about 7.8%;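 note: 0% = vehicle wells and 100% = reference activator wells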
MIN6 prolif = induces beta-cell replication in MIN6 cells. proliferation, % at 10 µM. 330,000 compounds, 0.29% hits. MIN6 cells proliferation, ATPlite luminescence, 48 h; cells starved in 0.2% serum; 100% = growth in 10% serum. AID 2380;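 active = compounds whose signal lies at least 3.5 SD above the mean of all wells on their plate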;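 note: 0% = DMSO-treated cells in low-serum medium and 100% = 10% serum control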
M18AAP inhibitor = PfM18AAP enzyme inhibition | recombinant PfM18AAP, H-Glu-NHMec fluorogenic cleavage | inhibition, % at 7.35 µM | 290,000 compounds, 1.2% hits | AID 1822;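 active = inhibition above the campaign mean inhibition over all tested compounds plus 3 SD, cut at about 28% in these data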;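 note: 0% = plate median of test compound wells and 100% = 2 mM ZnCl2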
JMJD2C inh = blocks human GASC-1 demethylase activity; AID 2099; inhibition, % at 2.35 µM; GST-JMJD2C(1-420) H3K9me3 demethylation, DELFIA europium; 330,000 compounds, 0.069% hits; Q9H3R0;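 active = more than half of a compound's replicate wells show inhibition beyond 50%, single wells judged on their own value; inconclusive = some, but no more than half, of replicates pass 50% inhibition; inactive = no replicate passes 50% inhibition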;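 note: signal counts dimethyl H3K9 product captured on neutravidin plate; 0% = median of DMSO wells and 100% = 0.3 times that DMSO median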
Target sequence (Q9H3R0 1-420 limits assumed): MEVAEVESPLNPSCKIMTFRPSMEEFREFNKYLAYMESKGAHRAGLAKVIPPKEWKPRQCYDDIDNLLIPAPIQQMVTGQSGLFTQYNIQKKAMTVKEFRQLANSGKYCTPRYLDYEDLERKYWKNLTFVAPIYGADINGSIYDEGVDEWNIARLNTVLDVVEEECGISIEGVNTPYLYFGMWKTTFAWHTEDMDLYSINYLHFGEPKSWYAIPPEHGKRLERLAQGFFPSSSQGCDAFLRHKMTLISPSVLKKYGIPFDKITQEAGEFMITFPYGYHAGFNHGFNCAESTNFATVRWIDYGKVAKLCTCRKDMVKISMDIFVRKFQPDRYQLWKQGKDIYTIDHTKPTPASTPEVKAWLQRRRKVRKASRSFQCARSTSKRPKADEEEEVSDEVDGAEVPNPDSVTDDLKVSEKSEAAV
Granule exo inh = blocks lytic granule exocytosis | AID 651702 | 360,000 compounds, 0.66% hits | TALL-104 LAMP-1 surface exposure, flow cytometry; cells stimulated with thapsigargin and PMA | inhibition, % at 10 µM;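 active = inhibition above about 55%, limit read from the data; inconclusive = no clear call, values can overlap the other calls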
An asterisk follows results filed as active; ? = inconclusive; . = not tested or not shown.

SMILES	ALR inh	SMARCA2 act	MIN6 prolif	M18AAP inhibitor	JMJD2C inh	Granule exo inh
O=C(O)c1ccc2c(c1)C(=O)N(c1ccc(Nc3ccccc3)cc1)C2=O	98*	-4	1	0	0	0
O=C(O)c1ccc(N/N=C/C=C/c2ccccc2[N+](=O)[O-])cc1	.	0	0	41*	-3	5
CC(=O)c1ccc(NC(=O)/C(=C\c2ccco2)NC(=O)c2ccco2)cc1	5	-2	-3	7	-3	34
Cc1sc2nc(CSCC(=O)N(C)CC(=O)Nc3ccc(F)cc3)[nH]c(=O)c2c1C	99*	-2	-3	.	?	0
S=c1[nH]nc(Cc2ccccc2)n1Cc1ccco1	89*	-1	1	11	7	-1
COc1ccc(/C=C2/SC(=S)N(CCCC(=O)Nc3cccc(O)c3)C2=O)cc1	.	-5	0	-3	-6	97*
Cc1ccc(-c2nc(-c3ccccn3)sc2CC(=O)O)cc1	99*	0	-3	-12	4	1
CCN1CCC(N2CCN(c3ccc(F)cc3)CC2)CC1	97*	-2	0	0	-9	22
COc1ccc(NC(=O)c2cc(-c3cc(F)ccc3OC(C)C)n[nH]2)c(C)c1	.	0	.	.	.	0
CN(c1cccnc1)c1ccc(NC(=O)Cc2c[nH]c3ccccc23)cc1-c1cccnc1F	.	3	.	.	.	.
CCCCN(C)c1c(C)nc2ccc(C(=O)NCCCn3ccnc3)cn12	.	-1	.	.	.	1
COc1ccc(-c2sc3ccccc3c2C#Cc2cncn2C)cc1	-3	0	-6	.	24	-23
Cc1ccc(NC(=O)CSC(N)=O)cc1Cl	100*	1	-6	6	-10	2
Cc1cccc(NC(=S)NNC(=O)c2csc3c2CCCC3)c1	3	4	-3	6	-5	0
CC(C)C(=O)N[C@H]1[C@H](O)CCC[C@]12C(=O)N(Cc1ccccc1)c1ccccc12	.	-3	.	.	.	.
Cc1cccc(OCCCC(=O)Nc2ccc(N(C)C)cc2)c1	92*	5	-2	10	-16	-1
CCn1cc(SCC(=O)N2CCc3ccccc32)c2ccccc21	98*	-3	-3	4	2	-9
O=C(NC1CCCCN(Cc2cccc(Cl)c2)C1=O)c1ccc(F)cc1 (configuration not stated)	.	-5	.	.	.	.
CC(C)CCNC(=O)[C@H](CC(C)C)NC(=O)[C@H]1O[C@@H]1C(=O)O	?	.	0	-1	4	.
CSc1cccc(NC(=O)c2ccco2)c1	98*	3	-1	-1	9	-7
CCNC(=S)Nc1cc(-c2ccc(Cl)cc2)[nH]n1	97*	-1	2	-6	0	4
COC(=O)c1ccc(CSc2cc(C)c3ccccc3n2)o1	4	-2	0	-13	38	5
O=C(Nc1ccc(NC(=O)C2CCCCC2)nc1)c1ccccn1	99*	3	-2	3	23	17
CCCOP(=O)(OCCC)C1(Nc2ccc(C)cc2)CCCCC1	93*	2	-3	-1	4	2
Cc1cccc(C)c1-n1nnnc1C1(C)CCC(=O)N1CC(F)(F)F (configuration not stated)	.	-2	.	.	.	-7
SMILES	ALR inh	SMARCA2 act	MIN6 prolif	M18AAP inhibitor	JMJD2C inh	Granule exo inh
Nc1cccc(-c2nc3ccc(N)cc3s2)c1	99*	5	-5	5	15	1
CCc1cc(C(=O)c2ccccc2)c(N)s1	99*	1	-3	6	4	10
O=C(NC1CCCCCC1)C(=S)NC1CCCCC1	-1	0	0	30*	13	-2
CCc1ccccc1NC(=O)c1cc(C)nn1-c1ccccc1	.	-4	.	.	.	.
O=C(CCN1C(=O)c2cccc3cccc(c23)C1=O)Nc1ccccc1	-4	7.9*	-1	-11	1	-4
O=C(N/N=C/c1ccncc1)c1ccncc1	.	2	.	.	.	-1
O=C(Nc1cccnc1Cl)c1ccc(Cl)cc1	-3	3	-1	4	2	0
CCOc1cc(CCNC(=O)c2cc(-c3ccccc3)c(N3CCOCC3)s2)ccc1OC	.	-3	.	.	.	.
Cc1nc2cc(C(=O)N3CCN(C(=O)C(C)(C)C)CC3)ccc2n1C1CCCC1	.	1	.	.	.	.
CCN1CCN(c2cc(C)c3cc(NC(=O)c4ccc5c(c4)OCO5)ccc3n2)CC1	84*	4	-6	4	23	27
Cc1ccc(N/N=C/c2cccnc2)cc1	101*	4	0	8	2	3
C/C(=N\O)c1ccc2c3c([nH]c2c1)CCCC3	97*	4	-1	1	-8	-3
CC(C)(C)NC(=O)CSc1nc(Cc2ccccc2)nc2ccccc12	98*	-4	-1	2	35	-1
CC1CN(C2CCCCC2)c2nc3c(c(=O)[nH]c(=O)n3C)n2C1 (configuration not stated)	95*	-2	-1	-3	-18	4
COc1ccc(CN2CCC(CNC(=O)NC3CCCC3)CC2)cc1	.	-3	.	.	.	.
Fc1ccc(F)c(Cn2ccc3ccc(-c4ccc5ccn(Cc6cc(F)ccc6F)c5c4)cc32)c1	.	-2	.	.	.	.
O=C(CCC1CCCN(c2ncccn2)C1)NCc1ccccc1F (configuration not stated)	2	-2	5	32*	-16	-1
COc1ccc(-c2n[nH]c(=S)n2-c2ccc3c(c2)OCCO3)cc1	91*	-5	-2	30*	14	-2
COc1cccc(CNc2nc3ccccc3n2CCN2CCCCC2)c1OC	99*	-1	-2	3	5	3
Cc1ccc(C)c(S(=O)(=O)Nc2ccc(O)cc2)c1	71	-4	0	-25	-2	0
CN(CCO)c1cccc2c1S(=O)(=O)N(Cc1cn(Cc3ccc(F)cc3)nn1)Cc1ccccc1O2	.	-1	.	.	.	.
COc1cccc(/C=N/NC(=O)c2ccc(-c3ccccc3)cc2)c1O	-6	-1	-3	15	13	59*
COC(=O)[C@]12CCCCC=C1N(Cc1ccc(OC)cc1)C(=O)[C@@H]2CC(=O)NCC1CCCCC1	.	-4	.	.	.	.
Cc1c(Cl)c([N+](=O)[O-])nn1Cc1ccc(C(=O)Nc2ccc(Cl)cn2)o1	0	-2	0	-2	-12	1
O=C(NCc1ccc(C(=O)NCC2CCCO2)cc1)c1cccc(Br)c1 (configuration not stated)	.	-4	.	.	.	.
Cc1ccc(/C=C/C(=O)N2CC(C)CC(C)C2)o1 (configuration not stated)	15	1	-4	-55	-8	102*
